According to the supplement of paper PMC12636033:
± gives the standard deviation of the averaged measurements. The full ranking holds about 33,000 sequences; the median of “E-score (rank enrichment, -0.5 to 0.5)” is about -0.0068, and the highest 2% start at about 0.24. This excerpt belongs to a sample that is enriched for the highest values.

tested on: muMax20 (Max(13-93) K31hArg/K57hArg, M65Nle); assay: PBM 8-mer E-score (E-score (rank enrichment, -0.5 to 0.5)); higher = stronger preferential binding
Experimental: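 Protein binding microarray (universal PBM chip covering all 10-mers in fixed probe flanks) with chemically synthesized human Max(13-93) bHLH-LZ analogs (not full-length Max) bearing noncanonical residues (hArg, Tha, Aib, Nle at 65) and aromatic Cys staples. Read-out per 8-mer (and its reverse complement): E-score (rank-based enrichment, -0.5 to 0.5) and Z-score of median probe intensity.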

Sequence | PBM 8-mer E-score
CAAGATAC | 0.153 ± 0.0086
ACTGTCTA | 0.0515 ± 0.052
ATCTTGAG | 0.251 ± 0.011
AGCGCTCC | -0.263 ± 0.015
ATGATTAA | 0.169 ± 0.049
AATAACAA | 0.271 ± 0.0084
CAAATGGA | -0.0819 ± 0.12
ATAATACC | 0.261 ± 0.049
ATTTAATA | 0.245 ± 0.097
CTATCAGC | 0.0217 ± 0.00023
CAATTTGA | 0.246 ± 0.051
AAACTCCA | -0.0494 ± 0.085
AAAAATAA | 0.0636 ± 0.065
ACGTTTGA | 0.254 ± 0.015
ATCTACAA | 0.126 ± 0.062
ATGACGCG | 0.0788 ± 0.13
AGACTAAT | -0.0591 ± 0.045
GACATGTA | 0.24 ± 0.067
GTGACACA | 0.0546 ± 0.001
AGAGTAAG | 0.117 ± 0.059
TCGAGAGA | -0.0503 ± 0.027
GGTGAAGA | -0.0661 ± 0.032
GTTATATA | 0.25 ± 0.023
ACGATGCC | -0.151 ± 0.016
ATCGCGGG | -0.145 ± 0.056

Sequence | PBM 8-mer E-score
CCCATGCA | 0.133 ± 0.01
GCTTTTCA | 0.0793 ± 0.013
CTCGGGTC | -0.292 ± 0.04
CCATCAGC | -0.0581 ± 0.017
AGAATAAT | 0.116 ± 0.05
GAGATTGC | -0.148 ± 0.0026
CCATGTCG | -0.0015 ± 0.13
GCCGCCCC | -0.0538 ± 0.0099
AATTGATC | 0.0857 ± 0.087
AATGACAA | 0.241 ± 0.033
CCGTGAGA | -0.189 ± 0.067
ATAAATTG | 0.157 ± 0.013
ATAGCGTA | -0.019 ± 0.055
CCATGTAG | 0.0489 ± 0.046
ATGTGTGG | 0.104 ± 0.095
CATTCGGG | -0.0351 ± 0.075
CTAATAAG | 0.119 ± 0.044
ATCAAAAG | 0.0605 ± 0.033
TATTATCA | 0.161 ± 0.013
ATACAACG | 0.203 ± 0.026
ACTATATG | 0.191 ± 0.089
ATTAATCA | 0.2533 ± 0.00043
CCTACAAC | 0.13 ± 0.0096
GCATAAGA | 0.107 ± 0.021
ACTTTCTA | 0.237 ± 0.046

Sequence | PBM 8-mer E-score
CGATATTA | 0.267 ± 0.038
ATATATGG | 0.258 ± 0.028
CTGGGAGC | -0.247 ± 0.043
ACATGTAC | 0.286 ± 0.021
ACAACATG | 0.265 ± 0.008
ATCATAAG | 0.19 ± 0.028
GGTTACAC | 0.151 ± 0.076
CTAAATTA | 0.0189 ± 0.047
ACAACAAC | 0.125 ± 0.024
ATATTTAA | 0.344 ± 0.013
CGGTCCTA | -0.17 ± 0.11
CTATTACA | 0.171 ± 0.028
ATTAATAA | 0.274 ± 0.0099
CCGTCCCA | 0.0086 ± 0.03
ACATCACT | 0.245 ± 0.095
GAATCACA | -0.0241 ± 0.022
AACACGTC | 0.091 ± 0.002
CATAGTAA | 0.163 ± 0.055
AGTTTATA | 0.266 ± 0.0043
AATGGTAG | 0.0638 ± 0.072
CTGTCCTC | -0.0695 ± 0.18
CTGACTAC | -0.0404 ± 0.19
CTATTACC | 0.0779 ± 0.076
AAGCGAGG | -0.129 ± 0.12
CTTGTATC | 0.0905 ± 0.026

Sequence | PBM 8-mer E-score
AGCACATA | 0.0478 ± 0.12
AAACAAAA | 0.211 ± 0.061
CTAACTAA | 0.00786 ± 0.039
GACGTGGC | -0.0512 ± 0.032
GATACATA | 0.204 ± 0.044
AATTACGC | 0.0652 ± 0.043
AGCCCCTC | 0.0302 ± 0.046
GATAATCC | -0.0364 ± 0.011
ATATTATG | 0.276 ± 0.015
ACGTTTGG | -0.00749 ± 0.048
CCACGTAG | -0.156 ± 0.06
AACAAATG | 0.155 ± 0.052
GACGCGGC | -0.105 ± 0.025
GGAGAGCC | -0.211 ± 0.032
CATATAGA | 0.145 ± 0.049
TGGCGGAA | -0.0751 ± 0.029
GCATATGA | 0.186 ± 0.04
GCTCTTTA | 0.0129 ± 0.059
GTTAGATA | 0.164 ± 0.13
ATTGTATC | 0.304 ± 0.027
AAGTATGA | 0.071 ± 0.059
AAGATAAT | 0.239 ± 0.051
TGCTGGAA | -0.0216 ± 0.063
GAAAGGCC | -0.109 ± 0.036
ACATTTAG | 0.136 ± 0.066

Sequence | PBM 8-mer E-score
AACGCGTA | 0.0549 ± 0.11
GGTGAAAA | -0.0373 ± 0.0061
ATAAAGTG | 0.0933 ± 0.062
AACCTTAT | 0.0715 ± 0.044
CGGGAAGA | -0.0577 ± 0.15
AGGCATGC | 0.121 ± 0.03
GAATATAA | 0.264 ± 0.023
CCACGTCC | -0.0476 ± 0.004
TAATCTGA | -0.0143 ± 0.051
GCCCCTGA | -0.179 ± 0.034
AGATGTAT | 0.177 ± 0.041
GGGGCGAC | -0.0761 ± 0.044
AATTATTA | 0.309 ± 0.036
CCTTAAGA | 0.0233 ± 0.059
ATATGTGA | 0.32 ± 0.08
CCGGCAAA | -0.223 ± 0.11
ACCTGGCG | -0.256 ± 0.014
ATCCTCAA | -0.0775 ± 0.063
AGGTCTGA | -0.112 ± 0.11
AAGATATC | 0.155 ± 0.027
ATAAATAC | 0.263 ± 0.071
ACGTGTGC | 0.297 ± 0.087
GATATTTA | 0.104 ± 0.032
ACATGTGG | 0.335 ± 0.035
ACCCCCAA | -0.14 ± 0.0093

Sequence | PBM 8-mer E-score
TATAATCA | 0.247 ± 0.037
ACAATACT | 0.174 ± 0.049
AATAACAG | 0.0596 ± 0.12
AATTAATA | 0.271 ± 0.013
CGCCGCTA | -0.204 ± 0.0029
AAATACAT | 0.259 ± 0.061
ATACCCGC | 0.07 ± 0.0011
AAATCGCG | -0.0409 ± 0.032
ATAAAAAT | 0.221 ± 0.025
ACCACCCC | -0.0712 ± 0.063
TCAAGGGA | -0.065 ± 0.048
ACCACCGC | -0.0018 ± 0.023
ATAATAAA | 0.217 ± 0.023
ACCCAGTG | -0.0911 ± 0.074
GTAGCTCA | -0.0957 ± 0.0039
GAAAACGA | 0.0327 ± 0.09
TCATATAA | 0.227 ± 0.06
CAGCCAAG | -0.147 ± 0.066
AGCACATC | -0.0692 ± 0.013
AACGTGAT | 0.272 ± 0.01
ACATCATC | 0.166 ± 0.041
ATATCATG | 0.175 ± 0.056
CATTAACA | 0.22 ± 0.1
AGTTATAA | 0.181 ± 0.096
CCGCGAGG | -0.191 ± 0.082

Sequence | PBM 8-mer E-score
CACGCGGG | 0.154 ± 0.086
CTAGCGAA | -0.129 ± 0.063
GTGATTAA | 0.256 ± 0.066
GCAGGGCC | -0.171 ± 0.013
CAATAATA | 0.304 ± 0.0083
TACATCAA | 0.11 ± 0.093
AGCGTGAG | 0.0998 ± 0.075
GTTAAGTA | 0.063 ± 0.021
AGTTAGCA | 0.0279 ± 0.055
AGTATATG | 0.145 ± 0.017
AAATATTC | 0.249 ± 0.0014
GGCCAAGA | -0.116 ± 0.056
CCACATGC | 0.217 ± 0.057
ACATGTCT | 0.183 ± 0.035
GAAAAACA | 0.16 ± 0.037
GACGTGCC | -0.0314 ± 0.077
ACTATGTG | 0.109 ± 0.069
GATCCAAC | -0.0916 ± 0.056
CGTCTGGC | -0.194 ± 0.022
AAGTATAT | 0.183 ± 0.0083
ATCATGAA | 0.111 ± 0.029
AAAAAGGC | 0.218 ± 0.093
AACGTGCT | 0.0241 ± 0.0069
TTACATAA | 0.24 ± 0.0072
ATCTCCGG | -0.11 ± 0.16
